This is an account of results in PubChem BioAssay (NCATS).

Results filed as inconclusive are left out. Unmarked numbers belong to inactive results. Activity calls are given as the source filed them. Calls follow the shape of the dose curve; as a rule, active = well fitted cell-killing curve with a large enough effect; inconclusive = small, poorly fitted or top-dose-only effect, or effect the other way; inactive = no such curve, though single readings can be large or run the other way.
Potency is read from the fitted curve at half-maximal effect.

The experiment can be described thus: Quantitative High-Throughput drug screen in 47 multiple myeloma cell lines against the NCATS MIPE library collection: MM1S_ATCC cell viability assay (AID 1918980). Also: nearly all actives have a fitted effect of over 45% in size.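 As to viability (% of control): 100% = wells with DMSO only and 0% = wells with media only.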 As to conditions: MM1S myeloma viability, CellTiter-Glo ATP luminescence, 48 h; series mostly up to 45.8 µM; viability (% of control): at the top concentration. The procedure, abridged:
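Inhibition of viability over 48 h was scored by ATP content (CellTiter-Glo) in 500-cell wells. Zero and full viability were defined by media-only and DMSO-only wells.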
(ATP-based viability assays read luminescence as a measure of living cells.)
Consider `O=C1c2ccccc2-[n+]2ccc3c([nH]c4ccccc43)c21`, for which the Potency is 2.64 µM (active).

In the case of `CC[C@]1(O)C[C@@H]2CN(CCc3c([nH]c4ccccc34)[C@@](C(=O)OC)(c3cc4c(cc3OC)N(C=O)[C@@H]3C45CCN4CC=C[C@](CC)([C@H]45)[C@@H](OC(C)=O)[C@]3(O)C(=O)OC)C2)C1` (stereo not given in full), the Potency was 18.7 µM (active). For `NC(=O)[C@@H](CCC(F)(F)F)N(Cc1ccc(-c2ncon2)cc1F)S(=O)(=O)c1ccc(Cl)cc1`, the Potency is 16.6 µM (active).

As for `COC[C@@H](c1ccc(C(F)(F)F)cc1)N1CCN(C2(C)CCN(C(=O)c3c(C)ncnc3C)CC2)C[C@H]1C`, the Potency is 2.35 µM (active). For the compound `O=c1c(-c2ccc(O)cc2)coc2cc(O)ccc12`, the Potency was 13.2 µM (active).

On to `CC(=O)OC1C(C)OC(Oc2c(-c3ccc(O)cc3)oc3cc(O)cc(O)c3c2=O)C(O)C1OC(C)=O` (stereo not given), for which the Potency is 20.9 µM (active). Regarding `O=C1NC(=O)C(=Cc2ccc3c(c2)OC(F)(F)O3)S1`, the Potency was 20.9 µM (active). For the compound `C[C@H]1[C@H](NC(=O)C(=NOC(C)(C)C(=O)O)c2csc(N)n2)C(=O)N1S(=O)(=O)O`, the Potency was 14.8 µM (active).

Turning to `O=C1NC(=O)C(=Cc2ccc3nccnc3c2)S1`, the Potency was 6.45 µM (active). On the same count and under the same terms, the result for `O=c1cc(-c2ccccc2)oc2cc(O)c(O)c(O)c12` reads 18.7 µM (active); that for `C[C@@H]1CCN(C(=O)CC#N)C[C@H]1N(C)c1ncnc2[nH]ccc12`, 2.64 µM (active); that for `CC=CC[C@@H](C)C(=O)[C@H]1C(=O)N[C@@H](C(C)C)C(=O)N(C)CC(=O)N(C)[C@@H](CC(C)C)C(=O)N[C@@H](C(C)C)C(=O)N(C)[C@@H](CC(C)C)C(=O)N[C@@H](C)C(=O)N[C@H](C)C(=O)N(C)[C@@H](CC(C)C)C(=O)N(C)[C@@H](CC(C)C)C(=O)N(C)[C@@H](C(C)C)C(=O)N1C`, 16.6 µM (active). With `CN(C)C1CCN(C(=O)c2ccc(NC(=O)Nc3nc(N4CCOCC4)nc(N4CCOCC4)n3)cc2)CC1`, the Potency is 0.0332 µM (active). The same measure, in the same setting: next, `C[C@H](NC(=O)C(=O)Nc1ccccc1C(C)(C)C)C(=O)N[C@@H](CC(=O)O)C(=O)COc1c(F)c(F)cc(F)c1F`: 11.8 µM (active). In the case of `O=C(NCc1ccncc1)C12C[C@H]3C[C@@H](C1)CC(c1ccc(Cl)cc1)(C3)C2`, the Potency was 13.2 µM (active). The same measure, in the same setting: the result for `CC[C@@H]1C=C(C)C[C@H](C)C[C@H](OC)[C@H]2O[C@@](O)(C(=O)C(=O)N3CCCC[C@@H]3C(=O)O[C@H](C(C)=C[C@@H]3CC[C@H](Cl)[C@H](OC)C3)[C@H](C)[C@@H](O)CC1=O)[C@H](C)C[C@H]2OC` reads 14.8 µM (active); that for `N[C@H](CSC(c1ccccc1)(c1ccccc1)c1ccccc1)C(=O)O`, 13.2 µM (active); that for `CC(=O)O[C@]1(C(C)=O)CC[C@@H]2[C@@H]3C[C@H](C)C4=CC(=O)CC[C@]4(C)[C@H]3CC[C@@]21C`, 13.2 µM (active). With `Clc1ccc(-c2nc3sccn3c2C=NOCc2ccc(Cl)c(Cl)c2)cc1`, the “viability (% of control)” value is 150%. Turning to `CC(C)(C)Cn1c(N)nc2ccc(-c3[nH]c(C(C)(C)C)nc3-c3ccc(F)cc3)nc21`, the Potency is 16.6 µM (active).

On to `Oc1ccc(C2=Cc3ccc(O)cc3OC2)cc1`, for which the Potency is 3.32 µM (active).

Take `C[C@H](NC(=O)c1sccc1OCc1ccc(Cl)cc1)c1ccccc1`: the Potency was 18.7 µM (active). Take `NC(=O)c1cccc(-c2cc(Nc3ccc(OC(F)(F)F)cc3)ncn2)c1`: the “viability (% of control)” value is 97.2%. Consider `O=C(N[C@@H](c1ccccc1)[C@@H]1CCCCN1)c1cccc(C(F)(F)F)c1Cl`, for which the Potency is 20.9 µM (active). Same read-out and setting: next, `CCc1ccc(OCc2ccccc2C(=O)Nc2ccc3nc(C)cc(N)c3c2)cc1`: 4.69 µM (active).
